Test results taken from PubChem BioAssay (NCATS).
Results filed as inconclusive are left out. Active and inactive are the calls of the source. Calls come from the whole dose curve; as a rule, active = well fitted inhibition curve with a large enough effect; inconclusive = small, poorly fitted or top-dose-only effect; inactive = flat fitted curve, though single readings scatter.

What follows are compounds tested on HEK293 (assay: Cytotoxic Profiling of Annotated Libraries Using Quantitative High-Throughput Screening (AID 1296008; note: nearly all actives have a fitted effect of over 60% in size)). Conditions: Five cell lines viability, CellTiter-Glo ATP luminescence, 48-72 h; max response: hits give low values.
How it was run: (§1)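 Compounds were pin-transferred onto cells and incubated 48 or 72 hr at 37 degree Celsius, 95% humidity. CellTiter-Glo was added, plates sat 10 min at room temperature, then ATP-coupled luminescence was imaged as the viability read-out.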

SMILES | outcome
CC1(CO)CC2C(O)C(=O)C3(CO)CC3(C)C2C1 (stereo not drawn) | inactive
O=C(COc1ccc(Cl)cc1)NC1CCC(NC(=O)COc2ccc(Cl)cc2)CC1 (stereo not drawn) | inactive
OC[C@H]1O[C@@H](OC(CCCCc2ccc(O)cc2)CCc2ccc(O)cc2)[C@H](O[C@@H]2OC[C@](O)(CO)[C@H]2O)[C@@H](O)[C@@H]1O (stereo partly drawn) | inactive
C=C1CCC[C@]2(C)C[C@]3(O)OC(=O)C(C)=C3C[C@@H]12 | inactive
Nc1ncnc2c1ncn2[C@H]1CCCO1 | inactive
CC1=C2[C@@H]([C@H](C)CC[C@H]2/C=C(\C)C(=O)O)[C@H](O)C1 | inactive
CC1=CC(=O)CC(C)(C)C1CCC(C)OC1OC(COC(=O)c2cc(O)c(O)c(O)c2)C(O)C(O)C1O (stereo not drawn) | inactive
COC(=O)[C@H](CC1C=NC=N1)NCC12CC3CC(CC(C3)C1)C2 (stereo partly drawn) | inactive
CC1(C)CCCC2(C)C3=C(C(=O)OC3O)C(O)CC12 (stereo not drawn) | inactive
CC(=O)O[C@@H]1C[C@@]23C[C@@]24CC[C@H](OC2OC[C@@H](O)[C@H](O)[C@H]2O)C(C)(C)[C@@H]4CC[C@H]3[C@]2(C)CC3OC4(C[C@@H](C)C3[C@@]12C)OCC1(C)OC14 (stereo partly drawn) | inactive
C=CC1C(O[C@@H]2O[C@H](CO)[C@@H](O)[C@H](O)[C@H]2O)OC=C(C(=O)OC)C1CC(=O)O (stereo partly drawn) | inactive
C#Cc1cnc2[nH]c(=O)n(C(CC)CC)c2n1 | inactive
CC(C)C(=O)O[C@@H]1[C@@H](O)[C@@H](O[C@H]2O[C@H](CO)[C@@H](O)[C@H](O)[C@H]2O)O[C@H](CO)[C@H]1O | inactive
COc1cc(C)c(C(=O)O[C@H]2[C@@H](O)[C@H](n3ccc(=O)[nH]c3=O)O[C@@H]2CO)c(OC)c1 | inactive
C[C@@H]1O[C@@H](OC[C@H]2O[C@@H](OCC3CCC4CC3C4(C)C)[C@H](O)[C@@H](O)[C@@H]2O)[C@H](O)[C@H](O)[C@H]1O (stereo partly drawn) | inactive
CC1=CC(=O)C[C@H]2[C@@H]1CC[C@@H](C)[C@]21CO[C@H](c2ccoc2)C1=O | inactive
CC(C)c1ccc(CC(=O)N2CCC[C@@H](c3cccc(OC(C)(C)C(=O)O)c3)C2)cc1 | inactive
CC(=O)NC(CCC(=O)O)C(=O)NCCc1ccc(O)cc1 (stereo not drawn) | inactive
C=C[C@H]1[C@H](O[C@@H]2O[C@H](CO[C@@H]3OC[C@](O)(CO)[C@H]3O)[C@@H](O)[C@H](O)[C@H]2O)OC=C2C(=O)OCC[C@H]21 | inactive
c1ccc(Nc2nc3c(s2)CCCc2[nH]ncc2-3)nc1 | inactive
COC(=O)C1C(CC(C)=O)C=CC(O)C12Oc1cc(C)cc(O)c1C2=O (stereo not drawn) | inactive
COC(=O)C1=C[C@@H](O)[C@@H](O)[C@H](O[C@@H]2O[C@H](COC(=O)/C=C/c3ccccc3)[C@@H](O)[C@H](O)[C@H]2O)C1 | inactive
C/C=C(\C)C(=O)O[C@@H](C)[C@H]1CC[C@]2(O)C3CCC4C[C@@H](OC5CC(OC)C(OC6CC(OC)C(OC7CC(OC)C(OC8OC(C)C(OC9OC(CO)C(O)C(O)C9O)C(OC)C8O)C(C)O7)C(C)O6)C(C)O5)CC[C@]4(C)C3[C@H](O)[C@@H](O)[C@]12C (stereo partly drawn) | inactive
C[C@@]12C[C@]3(O)O[C@H](O1)[C@]1(COC(=O)c4ccccc4)[C@H]3C[C@@]12O[C@@H]1O[C@H](COC(=O)c2ccccc2)[C@@H](O)[C@H](O)[C@H]1O | inactive
C/C=C(\C)C(=O)O[C@H]1[C@H](O)[C@]2(COC(C)=O)[C@H](O)C[C@]3(C)C(=CCC4[C@@]5(C)CC[C@H](O[C@@H]6O[C@H](C(=O)O)[C@@H](O[C@@H]7O[C@H](CO)[C@@H](O)[C@H](O)[C@H]7O)[C@H](O)[C@H]6O[C@@H]6O[C@H](CO)[C@@H](O)[C@H](O)[C@H]6O)[C@](C)(CO)C5CC[C@]43C)[C@@H]2CC1(C)C (stereo partly drawn) | inactive
CCC(CC)n1ccc2c(C(=O)NCc3c(C)cc(C)[nH]c3=O)cc(C#N)cc21 | inactive
COc1cc(O[C@@H]2O[C@H](CO)[C@@H](O)[C@H](O)[C@H]2O)c(CCC(=O)OC[C@H]2O[C@@H](Oc3cc(OC)c(C4OC(=O)C(C)(O)C4O)cc3CCC(=O)O)[C@H](O)[C@@H](O)[C@@H]2O)cc1C1OC(=O)C(C)(O)C1O (stereo partly drawn) | inactive
CC(=O)O[C@H]1C[C@@H]2[C@]3(CC[C@]4(C)[C@@H](C5(C)CCC(C(C)(C)O)O5)[C@@H](O)C[C@@]24C)C[C@@]32CC[C@H](O[C@@H]3OC[C@@H](O)[C@H](O)[C@H]3O)C(C)(C)[C@H]12 (stereo partly drawn) | inactive
CC1(C)CCC[C@@]2(C)[C@H]1[C@H](O)C=C1COC(=O)[C@@]12O | inactive

The compounds below were run on HaCat in the same assay as above. Conditions: Five cell lines viability, CellTiter-Glo ATP luminescence, 48-72 h; max response: hits give low values.
How it was run: as §1

SMILES | outcome
CC(=O)NCCCCn1c2c(c3ccccc31)C(=O)NCC2 | inactive
Cc1nnc(C(C)C)n1C1CC2CCC(C1)N2CCC(NC(=O)C1CCC(F)(F)CC1)c1ccccc1 (stereo not drawn) | inactive
CC1=CC[C@]2(C(=O)O[C@@H]3O[C@H](CO[C@@H]4O[C@H](CO)[C@@H](O[C@@H]5O[C@@H](C)[C@H](O)[C@@H](O)[C@H]5O)[C@H](O)[C@H]4O)[C@@H](O)[C@H](O)[C@H]3O)CC[C@]3(C)C(CCC4[C@@]5(C)C[C@@H](O)[C@H](O)[C@@](C)(CO)C5CC[C@]43C)C2C1C (stereo partly drawn) | inactive
COc1ccc(/C=C/C(=O)O[C@@H]2[C@@H](O)[C@H](C)O[C@@H](OC3C4C=COC(O[C@@H]5O[C@H](CO)[C@@H](O)[C@H](O)[C@H]5O)C4C4(CO)OC34)[C@@H]2O)cc1OC (stereo partly drawn) | inactive
C=C(C)[C@H]1C[C@@H](O)C(=C)CC[C@@H](O)C(=C)[C@@H](O)C1 | inactive
CC1(C)CC2C(O)C3=C(CC(C)(O)C2C1)C(=O)OC3O (stereo not drawn) | inactive
Oc1ccc([C@H]2COc3cc(O)ccc3C2)cc1 | inactive
CC(=C/C(=O)O)/C=C/[C@]1(O)[C@@]2(C)CO[C@]1(C)C[C@H](O[C@@H]1O[C@H](CO)[C@@H](O)[C@H](O)[C@H]1O)C2 | inactive
C[C@@H]1C(=O)O[C@H]2[C@H]1CC[C@@]1(C)C(=O)C=C[C@](C)(O)[C@H]21 | inactive
CC1(C)C[C@H]2C3=CCC4[C@@]5(C)CC[C@H](O[C@H]6O[C@H](C(=O)O)[C@@H](O)[C@H](O)[C@H]6O[C@H]6O[C@H](CO)[C@@H](O)[C@H](O)[C@H]6O[C@@H]6O[C@H](CO)[C@@H](O)[C@H](O)[C@H]6O)[C@](C)(CO)C5CC[C@@]4(C)[C@]3(C)CC[C@@]2(C)[C@H](O[C@@H]2OC[C@H](O)[C@H](OC3O[C@H](CO)[C@@H](O)[C@H](O)[C@H]3O)[C@H]2O)[C@@H]1O (stereo partly drawn) | inactive
CC1(CO)CC2C(O)C(=O)C3(CO)CC3(C)C2C1 (stereo not drawn) | inactive
O=C(COc1ccc(Cl)cc1)NC1CCC(NC(=O)COc2ccc(Cl)cc2)CC1 (stereo not drawn) | inactive
OC[C@H]1O[C@@H](OC(CCCCc2ccc(O)cc2)CCc2ccc(O)cc2)[C@H](O[C@@H]2OC[C@](O)(CO)[C@H]2O)[C@@H](O)[C@@H]1O (stereo partly drawn) | inactive
C=C1CCC[C@]2(C)C[C@]3(O)OC(=O)C(C)=C3C[C@@H]12 | inactive
Nc1ncnc2c1ncn2[C@H]1CCCO1 | inactive
CC1=C2[C@@H]([C@H](C)CC[C@H]2/C=C(\C)C(=O)O)[C@H](O)C1 | inactive
CC1=CC(=O)CC(C)(C)C1CCC(C)OC1OC(COC(=O)c2cc(O)c(O)c(O)c2)C(O)C(O)C1O (stereo not drawn) | inactive

SMILES | outcome
COC(=O)[C@H](CC1C=NC=N1)NCC12CC3CC(CC(C3)C1)C2 (stereo partly drawn) | inactive
CC1(C)CCCC2(C)C3=C(C(=O)OC3O)C(O)CC12 (stereo not drawn) | inactive
CC(=O)O[C@@H]1C[C@@]23C[C@@]24CC[C@H](OC2OC[C@@H](O)[C@H](O)[C@H]2O)C(C)(C)[C@@H]4CC[C@H]3[C@]2(C)CC3OC4(C[C@@H](C)C3[C@@]12C)OCC1(C)OC14 (stereo partly drawn) | inactive
C=CC1C(O[C@@H]2O[C@H](CO)[C@@H](O)[C@H](O)[C@H]2O)OC=C(C(=O)OC)C1CC(=O)O (stereo partly drawn) | inactive
C#Cc1cnc2[nH]c(=O)n(C(CC)CC)c2n1 | inactive
CC(C)C(=O)O[C@@H]1[C@@H](O)[C@@H](O[C@H]2O[C@H](CO)[C@@H](O)[C@H](O)[C@H]2O)O[C@H](CO)[C@H]1O | inactive
COc1cc(C)c(C(=O)O[C@H]2[C@@H](O)[C@H](n3ccc(=O)[nH]c3=O)O[C@@H]2CO)c(OC)c1 | inactive
C[C@@H]1O[C@@H](OC[C@H]2O[C@@H](OCC3CCC4CC3C4(C)C)[C@H](O)[C@@H](O)[C@@H]2O)[C@H](O)[C@H](O)[C@H]1O (stereo partly drawn) | inactive
CC1=CC(=O)C[C@H]2[C@@H]1CC[C@@H](C)[C@]21CO[C@H](c2ccoc2)C1=O | inactive
CC(C)c1ccc(CC(=O)N2CCC[C@@H](c3cccc(OC(C)(C)C(=O)O)c3)C2)cc1 | inactive
CC(=O)NC(CCC(=O)O)C(=O)NCCc1ccc(O)cc1 (stereo not drawn) | inactive
C=C[C@H]1[C@H](O[C@@H]2O[C@H](CO[C@@H]3OC[C@](O)(CO)[C@H]3O)[C@@H](O)[C@H](O)[C@H]2O)OC=C2C(=O)OCC[C@H]21 | inactive
c1ccc(Nc2nc3c(s2)CCCc2[nH]ncc2-3)nc1 | inactive
COC(=O)C1C(CC(C)=O)C=CC(O)C12Oc1cc(C)cc(O)c1C2=O (stereo not drawn) | inactive
COC(=O)C1=C[C@@H](O)[C@@H](O)[C@H](O[C@@H]2O[C@H](COC(=O)/C=C/c3ccccc3)[C@@H](O)[C@H](O)[C@H]2O)C1 | inactive
C/C=C(\C)C(=O)O[C@@H](C)[C@H]1CC[C@]2(O)C3CCC4C[C@@H](OC5CC(OC)C(OC6CC(OC)C(OC7CC(OC)C(OC8OC(C)C(OC9OC(CO)C(O)C(O)C9O)C(OC)C8O)C(C)O7)C(C)O6)C(C)O5)CC[C@]4(C)C3[C@H](O)[C@@H](O)[C@]12C (stereo partly drawn) | inactive
C[C@@]12C[C@]3(O)O[C@H](O1)[C@]1(COC(=O)c4ccccc4)[C@H]3C[C@@]12O[C@@H]1O[C@H](COC(=O)c2ccccc2)[C@@H](O)[C@H](O)[C@H]1O | inactive
